Screening data deposited in PubChem by Buhrlage Lab, Dana-Farber Cancer Institute and Novartis Institutes for BioMedical Research (Cambridge, Mass).
The list is not random: actives were taken first. Their share in the collection is about 4.6%.
USP10 block – blocks human USP10 ubiquitin-rhodamine cleavage; inhibition, % at 20 µM; hit rate 1.1% among 47,000; Q14694; AID 1645856; purified USP10, Ub-rhodamine fluorescence, 60 min
USP7 block – human USP7 deubiquitinase inhibition; Q93009; inhibition, % at 20 µM; purified USP7, Ub-rhodamine cleavage fluorescence; AID 1645854; hit rate 0.3% among 47,000
UCHL1 block – human UCHL1 deubiquitinase inhibition; inhibition, % at 20 µM; hit rate 0.2% among 47,000; purified UCHL1, Ub-rhodamine cleavage fluorescence; P09936
USP8 inh – blocks human USP8 ubiquitin-rhodamine cleavage. P40818. purified USP8, Ub-rhodamine cleavage fluorescence, 30 min. inhibition, % at 20 µM. hit rate 4.2% among 47,000. AID 1645853
Target sequence (P40818 whole entry, looked up): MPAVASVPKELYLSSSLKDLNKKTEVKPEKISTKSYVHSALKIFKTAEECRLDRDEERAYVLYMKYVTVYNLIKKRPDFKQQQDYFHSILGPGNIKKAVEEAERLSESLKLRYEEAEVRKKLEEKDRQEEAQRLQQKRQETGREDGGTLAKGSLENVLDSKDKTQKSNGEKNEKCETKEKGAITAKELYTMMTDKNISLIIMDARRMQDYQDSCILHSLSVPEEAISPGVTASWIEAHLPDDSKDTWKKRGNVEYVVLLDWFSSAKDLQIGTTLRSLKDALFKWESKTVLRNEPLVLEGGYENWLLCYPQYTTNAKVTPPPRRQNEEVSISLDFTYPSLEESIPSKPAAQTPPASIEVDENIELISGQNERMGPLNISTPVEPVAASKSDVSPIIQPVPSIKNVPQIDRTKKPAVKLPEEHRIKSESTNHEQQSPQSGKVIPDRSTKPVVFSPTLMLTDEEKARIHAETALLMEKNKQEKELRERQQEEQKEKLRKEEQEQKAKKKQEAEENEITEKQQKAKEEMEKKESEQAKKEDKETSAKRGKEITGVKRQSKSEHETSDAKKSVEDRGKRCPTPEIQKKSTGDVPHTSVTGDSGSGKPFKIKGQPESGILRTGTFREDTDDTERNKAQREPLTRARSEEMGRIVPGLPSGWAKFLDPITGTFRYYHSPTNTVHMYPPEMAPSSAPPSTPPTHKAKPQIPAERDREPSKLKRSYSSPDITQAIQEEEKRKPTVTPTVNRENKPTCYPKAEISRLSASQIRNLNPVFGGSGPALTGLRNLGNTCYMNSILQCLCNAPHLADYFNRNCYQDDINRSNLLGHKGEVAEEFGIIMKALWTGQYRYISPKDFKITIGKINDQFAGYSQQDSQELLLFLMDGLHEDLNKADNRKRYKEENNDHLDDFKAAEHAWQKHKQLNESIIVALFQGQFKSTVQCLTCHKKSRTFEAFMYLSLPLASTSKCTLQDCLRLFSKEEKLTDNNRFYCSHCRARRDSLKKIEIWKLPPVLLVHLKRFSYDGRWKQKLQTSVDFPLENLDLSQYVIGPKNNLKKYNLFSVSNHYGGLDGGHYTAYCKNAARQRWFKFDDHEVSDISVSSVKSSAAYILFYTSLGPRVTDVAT
* marks the source's active call; other numbers are inactive results. No stated cut-off is given here; in the data, active means inhibition above about 30%; inactive means the rest.

SMILES	USP10 block	USP7 block	UCHL1 block	USP8 inh
Cc1ccc(NC(=O)Nc2ccccc2OCc2cc(=O)n3cc(C)ccc3n2)cc1	17	15	10	32*
Cc1c(Cl)cccc1NC(=O)C1CCCN(c2nnc(-n3cccc3)s2)C1 (configuration not stated)	13	6	2	60*
O=C(c1cccc(F)c1)N1CCC(Nc2cccnc2)C1 (configuration not stated)	-4	-45	-23	25
CN1CCc2c(sc3c2c(=O)n(-c2ccccc2)c2nnc(SCC(=O)c4ccccc4)n32)C1	-11	-54	-57	-30
CCN(c1ccc(NC(=O)CSc2nnc(-c3ccccc3)n2-c2ccc(OC)c(OC)c2)cc1)C(C)C	24	11	11	6
Cc1ccc(CN2CCOCC3(CC(Cn4cnnc4)CO3)C2)s1 (configuration not stated)	2	2	2	-23
COc1cc2c(cc1OC)CC(=O)N(Cc1c(F)cccc1Cl)C=C2	1	0	3	37*
CSc1nc(OCC(=O)c2ccccc2)c2c3c(sc2n1)COC(C)(C)C3	0	0	4	3
CC(C)NC(=O)CN1C(c2ccccc2)=CC(c2ccccc2)n2nnnc21 (configuration not stated)	0	-5	-1	-7
O=C(CCCCn1c(=O)[nH]c2ccccc2c1=O)Nc1cccc(Cl)c1	20	30*	0	81*
COc1ccc(C)cc1NC(=O)CSc1nc(C)nc2c1oc1ccccc12	-6	-10	-14	-14
CN1C(=O)CO[C@H]2CN(C(=O)c3cccc4c3OCCO4)C[C@@H]21	3	6	0	9
COc1cc(O)c2c(=O)oc3c(O)c(OC)cc(C)c3c2c1	4	-1	-3	3
O=C(Cn1c(=O)c2sccc2n(CC(=O)NCCC2=CCCCC2)c1=O)NCc1ccccc1Cl	37*	18	2	17
c1ccc2c(c1)CCN(c1ncnc3c1[nH]c1ccccc13)C2	2	13	4	44*
O=C(Cn1c(=O)n(CCC(=O)N2CCc3ccccc3C2)c(=O)c2ccccc21)NCc1ccccc1Cl	23	-6	7	90*
COCCn1c(SCC(=O)Nc2ccc(NC(=O)c3ccco3)c(OC)c2)nc2ccccc2c1=O	-3	2	4	20
COc1ccc(N2CC(C)Cn3c2nc2c3c(=O)n(Cc3cccc4ccccc34)c(=O)n2C)cc1 (configuration not stated)	-1	1	6	-53
COc1ccc(NC(=O)Cn2cc(C(=O)c3ccc(OC)cc3)c(=O)c3cc4c(cc32)OCCO4)cc1	6	8	6	44*
CCOc1ccc(-c2csc(C)n2)cc1S(=O)(=O)N1CCC2(CC1)OCCO2	1	5	4	-8
O=C(NCc1ccc(Br)cc1)c1cc(-c2cccnc2)n[nH]1	21	29	3	90*
Cc1cccc(N2C(=O)/C(=C\c3ccc4c(c3)OCO4)c3ccccc3C2=O)c1	-1	-11	-7	76*
COc1ccc(C2=NO[C@]3(C(=O)Nc4ccccc43)[C@H]2C(=O)c2ccco2)cc1	-2	4	0	-4
CC1CCN(c2ccc3nnc(CCC(=O)NCc4ccc5c(c4)OCO5)n3n2)CC1	-2	-1	0	0
COc1ccc(CCNC(=O)C23CC4CC(CC(C4)C2)C3)cc1OC	3	1	0	9
SMILES	USP10 block	USP7 block	UCHL1 block	USP8 inh
O=C(Nc1ccc2c(c1)OCCO2)Nc1ccccc1OCc1cc(=O)n2ccccc2n1	-2	0	1	-8
COc1ccc2c(CNCCC3=CCCCC3)c(C(=O)O)n(Cc3ccc(F)cc3)c2c1	10	-112	4	3
C/C=C/C=C/[C@@H]1Cc2cc(O)cc(O)c2O1	33*	-76	61*	74*
COC(=O)c1ccc(N2CCN(C(C)=O)CC2)c(NC(=O)COc2ccc([N+](=O)[O-])cc2)c1	43*	12	5	80*
O=C(Nc1ccc2c(c1)OCO2)c1[nH]nc2c1CCc1ccccc1-2	11	0	9	85*
Cc1cc(NCC2CCCO2)n2nc(-c3cccc(Cl)c3)c(C)c2n1 (configuration not stated)	5	4	10	6
CC1(C2CCN(C(=O)c3ccc(Cl)cc3)CC2)NC(=O)NC1=O (configuration not stated)	3	5	2	28
O=C(CSc1c[nH]c2ccccc12)Nc1ccc2c(c1)OCO2	2	-4	2	6
O=C(Oc1ccc2c(c1)OCO2)C(c1ccccc1)c1ccccc1	9	10	8	31*
O=C(Nc1cccnc1)C1c2ccccc2C(=O)N(c2ccccc2)C12CCCCC2 (configuration not stated)	31*	10	0	49*
CC1=C(Cn2c3cccc(=O)c-3nc3ccccc32)CCC(C)(C)C1	58*	35*	62*	59*
O=C(c1ccc(Cl)cc1)[C@@H]1[C@H](C(=O)OC(c2ccccc2)c2ccccc2)N2c3ccccc3C=CC2[C@@]12C(=O)Nc1ccccc12 (some centres not stated)	-4	-15	-15	52*
COc1cccc(NC(=O)C(C)OC(=O)c2ccc(NS(=O)(=O)c3ccc(F)c(F)c3)cc2)c1 (configuration not stated)	12	6	1	-6
Cc1ccc(Cl)cc1NC(=O)Cn1c(=O)n(CCC(=O)NCc2ccco2)c(=O)c2ccccc21	56*	-10	5	64*
COc1ccccc1C(=O)NCc1nnc(SCC(=O)Nc2cccc(C)c2C)n1C	-3	3	3	-6
Cc1ccc(-c2nnc(NC(=O)c3ccco3)o2)cc1C	5	3	3	4
Cc1ccc(CS(=O)(=O)c2cn(CC(=O)NCCc3ccccc3)c3ccccc23)cc1	17	7	0	25
O=C(COc1ccc(Cl)cc1)NCc1nnc(SCC(=O)N2CCN(c3ccccc3)CC2)o1	0	8	4	15
C#CCNC(=O)CC[C@H]1CNC(=O)[C@@H]2[C@@H](CCN2C2CCCCC2)N1C	3	-7	9	42*
CCOc1ccc(-n2ccnc(SCC(=O)Nc3ccccc3Cl)c2=O)cc1	-1	21	-2	53*
Cc1cnc(NC(=O)c2ccccc2F)s1	-1	-6	-2	0
CC1=C(C(=O)Nc2cccnc2)C(c2cccc(OCc3ccccc3)c2)n2nnnc2N1 (configuration not stated)	18	3	-3	37*
CC1(C)c2[nH]c3ccccc3c2C[C@@H]2C(=O)N(C3CCCCC3)CC(=O)N21	7	-20	0	31*
CC(C)CC1NC(=O)C2CCCN2C1=O (configuration not stated)	17	-115	41*	54*
O=C(O)CN1C[C@@H]2C[C@]2(c2ccccc2)C(=O)c2ncccc21	-8	-13	-14	12
